The supplement of paper PMC3334620
The full ranking holds about 33,000 sequences; the median of “E-score (-0.5 to 0.5)” is about -0.054, and the highest 2% start at about 0.35. This is one part of a sample in which the highest values are shown more often than they occur.

Target: T1, Stb5 (UniProt P38699)
T1 sequence: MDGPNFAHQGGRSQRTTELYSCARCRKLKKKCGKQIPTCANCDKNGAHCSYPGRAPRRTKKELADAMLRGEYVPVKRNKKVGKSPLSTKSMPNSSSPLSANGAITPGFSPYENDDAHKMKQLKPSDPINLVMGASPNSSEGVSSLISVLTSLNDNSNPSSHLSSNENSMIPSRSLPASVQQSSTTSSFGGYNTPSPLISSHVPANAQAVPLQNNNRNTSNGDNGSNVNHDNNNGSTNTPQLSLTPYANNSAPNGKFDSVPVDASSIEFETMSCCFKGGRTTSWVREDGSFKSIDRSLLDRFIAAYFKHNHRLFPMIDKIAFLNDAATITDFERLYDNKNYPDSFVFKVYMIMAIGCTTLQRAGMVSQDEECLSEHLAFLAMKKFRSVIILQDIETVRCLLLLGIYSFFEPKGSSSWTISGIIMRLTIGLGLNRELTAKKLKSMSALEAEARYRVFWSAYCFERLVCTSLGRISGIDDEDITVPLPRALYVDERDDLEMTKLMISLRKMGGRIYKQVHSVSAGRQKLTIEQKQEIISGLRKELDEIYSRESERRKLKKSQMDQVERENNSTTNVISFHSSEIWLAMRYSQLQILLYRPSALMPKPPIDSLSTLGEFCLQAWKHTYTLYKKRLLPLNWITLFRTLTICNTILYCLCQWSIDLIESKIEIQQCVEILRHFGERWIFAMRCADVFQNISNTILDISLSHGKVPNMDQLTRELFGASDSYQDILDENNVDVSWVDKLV
Test: PBM E-score (8-mer binding enrichment) (E-score (-0.5 to 0.5)); higher = stronger / more preferred TF binding
Conditions: protein concentration: 200 nM; construct: GST-full length
Description: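 Universal 'all 10-mer' protein binding microarrays (Agilent AMADID 015681) probed with GST-tagged S. cerevisiae TFs (full-length or DBD) made by in vitro transcription/translation (PURExpress), about 100-200 nM. Bound TF was detected with fluorescent anti-GST. Each ungapped 8-mer (which stands for itself and its reverse complement) is scored by the PBM enrichment score (E-score), a modified Wilcoxon-Mann-Whitney statistic from -0.5 to +0.5, computed with the Universal PBM Analysis Suite. Scale: above 0.35 generally sequence-specific binding.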

Row | Sequence | PBM E-score
1 | GGTGATCA | 0.0514
2 | ACCGTCGA | 0.286
3 | ACCCCGTA | 0.301
4 | ACGTACCC | 0.0314
5 | CCGTCGTC | 0.161
6 | AGGCAACC | -0.251
7 | AGACCGAC | 0.385
8 | TGCGGTAA | 0.278
9 | GGGGTTAA | 0.404
10 | CGGTCCTC | 0.16
11 | CGGGATTA | 0.471
12 | CGCCCCGA | 0.328
13 | ACACCCGT | 0.162
14 | GTCATTGA | -0.109
15 | CACGGTGA | 0.282
16 | CGTCGGCA | 0.334
17 | CACCGATG | 0.357
18 | CGCGGTGC | 0.378
19 | GGTTGTAA | 0.0915
20 | CTTGGGTA | -0.128
21 | CGGCCTCA | 0.363
22 | GCCACCGC | 0.335
23 | CGGACATC | 0.256
24 | CTCCGCCC | 0.397
25 | AACGGGGT | 0.373
26 | TTCTCAAA | -0.128

Row | Sequence | PBM E-score
27 | AGTCCACC | 0.0594
28 | CGGAACTA | 0.44
29 | AAGACCGG | 0.418
30 | ACCCTGAC | -0.0664
31 | ACACCTGT | 0.0542
32 | TGCTGCAA | -0.177
33 | ATCTCCGC | 0.406
34 | CAGAGGGA | -0.261
35 | AAAAGCCC | 0.324
36 | AAGAGTCC | 0.118
37 | GGGCGATA | 0.11
38 | ATTGCATA | -0.0781
39 | ATCTCCGG | 0.423
40 | TGGAATAA | -0.14
41 | CCGCCGAC | 0.356
42 | ATGCGACC | 0.0704
43 | TACGCAGA | -0.163
44 | AGCACCGC | 0.461
45 | AGTCCGAC | 0.436
46 | CGACAGTA | 0.0893
47 | GACCCCCA | -0.201
48 | AAAAAGAT | -0.291
49 | ATAACACG | -0.0233
50 | AGTACCGC | 0.435
51 | CCCCCAAG | -0.233
52 | AGGAGCAC | -0.252

Row | Sequence | PBM E-score
53 | CACCTGTA | -0.208
54 | CCGGGGTA | 0.268
55 | ATTTGCAC | -0.273
56 | AGATAAGC | -0.142
57 | AGCGGTGC | 0.396
58 | CCTTATCC | 0.00435
59 | ACCGGGCC | 0.306
60 | ACGAGGCA | -0.206
61 | CGGACTCC | 0.231
62 | ACGACCCA | -0.191
63 | CATACCGC | 0.307
64 | TCCGGACA | 0.259
65 | AATGCCGG | 0.401
66 | CGCAGTTC | 0.00085
67 | ACCCACTA | 0.0277
68 | GTCCCTGA | -0.284
69 | GCGGGCAA | 0.171
70 | AATGCCCC | 0.128
71 | CGGCACCA | 0.394
72 | AACCGGTA | 0.261
73 | CGGACTAA | 0.428
74 | CCGGTGCC | 0.328
75 | AGAGAACC | -0.125
76 | GCGCCGTA | 0.253
77 | ATGGCAAA | -0.0403
78 | CTCTTAAA | -0.0109

Row | Sequence | PBM E-score
79 | CACCGAAC | 0.366
80 | ACGGACCG | 0.297
81 | AGCTAAAT | 0.088
82 | TCACCGCA | 0.305
83 | CACCGGTG | 0.408
84 | AACCGCTC | 0.119
85 | CTCTAGAC | -0.146
86 | ATAATACA | 0.0704
87 | CCCCCGCC | 0.313
88 | ACTTTCCA | -0.0496
89 | AAGGGGAA | -0.188
90 | CTCGCCGA | -0.0352
91 | AAAACCCG | 0.379
92 | CTGCAGCC | -0.218
93 | CGGGCCTC | 0.108
94 | ACTCTTTG | -0.24
95 | GCCGCGCC | 0.221
96 | AGGTATCC | -0.211
97 | CGGTGTGC | 0.219
98 | CCCCGGGC | 0.265
99 | GTCTTTTA | -0.0581
100 | GCCCCCGC | 0.256
101 | ATAAGACG | -0.111
102 | AGAGTCCT | -0.216
103 | ATGCGGTA | 0.243
104 | CGTCTAAC | 0.0919

Row | Sequence | PBM E-score
105 | GACCTCTC | -0.126
106 | CGGGGACC | 0.051
107 | CGGCGGAC | 0.377
108 | TGGAAGAA | -0.0838
109 | GCCCAAAC | -0.0152
110 | ACGGATAA | 0.215
111 | TGGACCCA | -0.218
112 | CGGACACA | 0.356
113 | CATAAGCG | 0.0871
114 | CGTCATGA | -0.0111
115 | ATGACCGG | 0.308
116 | GGGTGTAA | 0.251
117 | CACGCTGG | -0.14
118 | GAGCAATA | -0.118
119 | ACGGTGTC | 0.408
120 | AGACTCCA | -0.139
121 | ACTGAAGG | -0.139
122 | AGCTCGAA | -0.0836
123 | AAGGCCGA | 0.46
124 | AGCACCAG | -0.177
125 | AACGGACT | 0.38
126 | CATTTCTA | 0.0892
127 | ACGATCCT | -0.231
128 | AGGCGCCA | 0.041
129 | AAGCCCTT | -0.131
130 | CCGCCGTC | 0.29

Row | Sequence | PBM E-score
131 | ATAACCCG | 0.228
132 | GCGCCGCC | 0.331
133 | GTACCGAC | 0.382
134 | AGGAACTA | 0.0488
135 | GGGTTTAA | 0.398
136 | GTAACTAC | 0.109
137 | ACCGGTAT | 0.336
138 | AAGCGGAT | 0.297
139 | CACTGTAG | -0.25
140 | CGGTAACA | 0.36
141 | CTGGTTAA | -0.102
142 | AACTGTGA | -0.19
143 | AATGAATA | 0.0406
144 | AGCCCCGA | 0.397
145 | AGATCAAC | -0.251
146 | GGTGATAA | 0.415
147 | CCCTCTTA | -0.167
148 | AGCGCCAC | 0.162
149 | ACGGAGAC | 0.272
150 | TGTGTTAA | -0.145
151 | ACGCGGTA | 0.215
152 | CCCGCGGC | 0.333
153 | CGCCGGAA | 0.168
154 | TGTAGCAA | -0.0607
155 | CAGGCCGC | 0.187
156 | GGGCCATA | 0.0906

Row | Sequence | PBM E-score
157 | CCCATGAA | -0.0849
158 | CGCCGTTC | 0.306
159 | CAAACACC | 0.352
160 | CGGATGTC | 0.223
161 | CCCATGGG | -0.194
162 | AATACCAG | -0.007
163 | AAACCCGT | 0.318
164 | AGACCCGC | 0.36
165 | CCCCGACG | 0.449
166 | AGTTCCGA | 0.374
167 | ACCCGTGC | -0.0288
168 | ATAAAAGA | 0.0611
169 | CAATCCGG | 0.167
170 | CTCGTTTC | -0.214
171 | AGGACTGA | -0.184
172 | ACCGCGGT | 0.39
173 | AGCGACGG | 0.245
174 | CCAATATA | -0.07
175 | ACGATATG | -0.0261
176 | CGTCGGGA | 0.337
177 | CGCGATCC | 0.0632
